These results are taken from PMC4336329 (PLoS ONE, 2015).

Among all 310,000 compounds or so, about 14,000 (4.5%) showed an effect of 50% or more. Effects have a minus sign here. Many of the other results were omitted from the sample, so strong results are more common in it than they were.
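Also: peak tail current of the secondary pulse compared with the same well before compound.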

The target in this assay is human ether-à-go-go-related gene (hERG) potassium channel (human, UniProt Q12809). Description: primary screen, population patch clamp on CHO cells stably expressing hERG; higher = less effect of the substance.
human ether-à-go-go-related gene (hERG) potassium channel, sequence (Q12809 whole entry, looked up): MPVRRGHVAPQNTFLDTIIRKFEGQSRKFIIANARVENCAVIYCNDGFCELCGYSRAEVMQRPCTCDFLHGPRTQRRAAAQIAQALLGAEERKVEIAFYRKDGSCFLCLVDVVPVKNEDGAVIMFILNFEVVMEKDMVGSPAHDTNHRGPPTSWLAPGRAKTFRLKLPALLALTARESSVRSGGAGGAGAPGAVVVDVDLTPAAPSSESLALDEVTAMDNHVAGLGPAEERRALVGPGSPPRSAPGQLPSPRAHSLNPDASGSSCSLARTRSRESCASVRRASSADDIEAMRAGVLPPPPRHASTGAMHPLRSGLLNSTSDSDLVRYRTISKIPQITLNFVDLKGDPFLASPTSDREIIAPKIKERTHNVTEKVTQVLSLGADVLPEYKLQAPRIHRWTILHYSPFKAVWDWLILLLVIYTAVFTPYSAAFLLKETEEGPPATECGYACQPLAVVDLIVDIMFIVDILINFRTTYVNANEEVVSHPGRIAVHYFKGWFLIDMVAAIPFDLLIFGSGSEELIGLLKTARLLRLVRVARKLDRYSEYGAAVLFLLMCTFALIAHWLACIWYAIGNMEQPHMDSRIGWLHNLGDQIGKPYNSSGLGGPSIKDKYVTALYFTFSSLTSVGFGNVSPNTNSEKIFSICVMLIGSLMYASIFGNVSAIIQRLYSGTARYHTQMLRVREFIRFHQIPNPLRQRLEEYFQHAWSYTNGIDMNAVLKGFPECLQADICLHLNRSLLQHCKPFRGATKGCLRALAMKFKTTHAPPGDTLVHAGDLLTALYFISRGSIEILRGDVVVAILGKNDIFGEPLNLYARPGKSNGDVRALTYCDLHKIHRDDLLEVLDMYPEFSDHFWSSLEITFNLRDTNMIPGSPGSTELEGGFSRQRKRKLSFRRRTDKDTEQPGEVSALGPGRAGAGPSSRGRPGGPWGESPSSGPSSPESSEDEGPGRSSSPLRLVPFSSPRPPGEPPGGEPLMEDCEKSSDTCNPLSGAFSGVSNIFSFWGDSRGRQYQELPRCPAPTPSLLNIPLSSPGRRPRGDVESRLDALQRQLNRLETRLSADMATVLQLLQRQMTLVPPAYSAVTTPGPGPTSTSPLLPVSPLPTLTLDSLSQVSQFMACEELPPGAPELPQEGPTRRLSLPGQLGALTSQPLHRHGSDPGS
For `COc1ccc(CNC2CCCc3ccccc32)cc1OC.O=C(O)C(=O)O` (stereo not shown), the “hERG current change (%, negative = inhibition) at 10uM” value came out at -25.3%.

With `Fc1ccc(Cn2nnnc2CN2CCC(n3nnc4cc(C(F)(F)F)ccc43)CC2)cc1`, the “hERG current change (%, negative = inhibition) at 10uM” value is recorded as -69.6%.

For the compound `CCOCCCNC(=O)CCc1nnc2n(CCC(C)C)c(=O)c3ccccc3n12`, the “hERG current change (%, negative = inhibition) at 10uM” value is listed as -22.5%.

With `Cc1ccccc1C(=O)N/N=C/c1ccccn1`, the “hERG current change (%, negative = inhibition) at 10uM” value is 5.6%.

As for `Cn1nc(C(=O)N2CCCC2)c2ccccc2c1=O`, the “hERG current change (%, negative = inhibition) at 10uM” value stood at 23%.

`NC(=O)c1ccccc1NC(=O)c1ccc2c(c1)OCO2`: the “hERG current change (%, negative = inhibition) at 10uM” value is on record as 5.14%.

Turning to `O=C(OCCCc1cc2ccccc2c(=O)o1)c1ccc(F)cc1`, the “hERG current change (%, negative = inhibition) at 10uM” value is -37.9%.

For the compound `CCN(CC(=O)NCc1ccc(F)cc1)Cc1nc2ccccc2c(=O)[nH]1`, the “hERG current change (%, negative = inhibition) at 10uM” value is listed as -56.5%.

Turning to `COCCN(C(=O)CCC(=O)Nc1nccs1)C(C(=O)NC(C)(C)C)c1ccc(F)cc1` (stereo not shown), the “hERG current change (%, negative = inhibition) at 10uM” value was determined as -1.98%.

`Cc1ccc(SCC(=O)OC(C)C(=O)NCc2ccccc2)cc1` (stereo not shown): the “hERG current change (%, negative = inhibition) at 10uM” value is reported as -1.8%.

As for `COc1cccc(OC)c1NC(=O)CN1CCC(NC(=O)c2cccc(F)c2)CC1`, the “hERG current change (%, negative = inhibition) at 10uM” value is reported as 1.5%.

On to `CC(C)(C)C(=O)NC1CCN(C(=O)N2CCCC2)CC1`, for which the “hERG current change (%, negative = inhibition) at 10uM” value is recorded as 10.2%.

Take `CC1CCN(CCOCCOc2ccccc2-c2ccccc2)CC1`: the “hERG current change (%, negative = inhibition) at 10uM” value is on record as -57.2%.

Turning to `O=C(c1ccccc1)c1ccc(N2CCN(C(=O)c3cccc(F)c3F)CC2)c(F)c1`, the “hERG current change (%, negative = inhibition) at 10uM” value amounted to -37.9%.

With `Cc1ccc(NC(=O)CN(C)C(=O)c2ccc(Cl)c([N+](=O)[O-])c2)cc1`, the “hERG current change (%, negative = inhibition) at 10uM” value is listed as -52.1%.

Consider `CN1CCN(CC(=O)Nc2ccc([N+](=O)[O-])cc2Br)CC1`, for which the “hERG current change (%, negative = inhibition) at 10uM” value is recorded as -70.9%.

With `COc1ccc(C(=O)NC(=S)NCc2ccccc2)cc1`, the “hERG current change (%, negative = inhibition) at 10uM” value was -0.211%.

With `O=C(NCCCN1CCCC1)c1ccc2c(c1)N(Cc1ccccc1)CCS2`, the “hERG current change (%, negative = inhibition) at 10uM” value is on record as -69.6%.

For `Cc1ccc(C(=O)N/C(=C\c2ccccc2)C(=O)NCC2CCCO2)cc1` (stereo not shown), the “hERG current change (%, negative = inhibition) at 10uM” value was -24.3%.

Turning to `COc1ccc(-c2[nH]ncc2CN2CCCC(C(=O)c3ccc(OC)cc3OC)C2)cc1` (stereo not shown), the “hERG current change (%, negative = inhibition) at 10uM” value was -65%.

`CN(Cc1cccs1)c1ncnc2sccc12`: the “hERG current change (%, negative = inhibition) at 10uM” value is -28.8%.

Consider `CNC(=O)c1ccc(NC(=O)c2cc(S(=O)(=O)N3CCOCC3)ccc2N2CCCC2)cc1`, for which the “hERG current change (%, negative = inhibition) at 10uM” value is on record as 7.71%.

In the case of `O=C(Nc1cccc(-c2ccc(N3CCCCC3)nn2)c1)C(F)(F)F`, the “hERG current change (%, negative = inhibition) at 10uM” value is on record as -8.5%.

Consider `CC(C)CNC(=O)C1Nc2ccccc2C2C=CCC12` (stereo not shown), for which the “hERG current change (%, negative = inhibition) at 10uM” value was -6.43%.

On to `COc1ccc(CNCCC(c2ccccc2)C2CCOC(C)(C)C2)cc1` (stereo not shown), for which the “hERG current change (%, negative = inhibition) at 10uM” value is listed as -52.1%.

Consider `O=[N+]([O-])c1ccc(S(=O)(=O)Nc2ccc(-c3ccc(N4CCOCC4)nn3)cc2)cc1`, for which the “hERG current change (%, negative = inhibition) at 10uM” value is recorded as -7.79%.

`CC(=O)c1ccc(OCC(O)COc2ccc(C(C)=O)cc2)cc1`: the “hERG current change (%, negative = inhibition) at 10uM” value amounted to -11.3%.

Consider `CCOC(=O)C1CCCN(Cc2ccccc2OCC)C1` (stereo not shown), for which the “hERG current change (%, negative = inhibition) at 10uM” value is -2.92%.

With `COc1ccc(CN(C)Cc2ccccc2)c(OC)c1OC`, the “hERG current change (%, negative = inhibition) at 10uM” value was -16.9%.

`CSc1ccccc1NC(=O)CN(Cc1ccccc1)S(C)(=O)=O`: the “hERG current change (%, negative = inhibition) at 10uM” value amounted to 4.1%.

Take `CC1CN(Cc2ccc(C#N)cc2Cl)CC(C)O1.Cl` (stereo not shown): the “hERG current change (%, negative = inhibition) at 10uM” value is listed as 0.479%.

Consider `Cc1ccc(CNC(=O)C2CCCN(c3nc4ccccc4o3)C2)cc1` (stereo not shown), for which the “hERG current change (%, negative = inhibition) at 10uM” value amounted to -1.06%.

As for `COC(=O)C(C)Sc1ccc2nnc(-c3ccc(F)cc3)n2n1` (stereo not shown), the “hERG current change (%, negative = inhibition) at 10uM” value is on record as -27%.

As for `CCOc1ccc(NC(=O)CN2CCc3ccccc3C2)cc1`, the “hERG current change (%, negative = inhibition) at 10uM” value was -6.01%.

Consider `COc1ccc(-c2cc3c(=O)n(CC(=O)NCCCN4CCC(Cc5ccccc5)CC4)ncn3n2)cc1`, for which the “hERG current change (%, negative = inhibition) at 10uM” value is -72.4%.

For `CCOC(=O)c1cc(C(=O)n2cc(Cl)cn2)nn1C`, the “hERG current change (%, negative = inhibition) at 10uM” value was determined as 10.6%.

For the compound `COc1ccc2c(c1OC)C(=O)OC2C1c2c(cc3c(c2OC)OCO3)CCN1C.Cl.O` (stereo not shown), the “hERG current change (%, negative = inhibition) at 10uM” value came to -13.7%.

`Cc1cc(NC(=O)CSCc2ccc([N+](=O)[O-])cc2)no1`: the “hERG current change (%, negative = inhibition) at 10uM” value stood at -1.21%.

On to `CN1CCN(C(=O)CCC(=O)c2ccc(F)cc2)CC1`, for which the “hERG current change (%, negative = inhibition) at 10uM” value is reported as 8.49%.

Take `CCN1CCN(c2nc(N)c([N+](=O)[O-])c(Nc3ccc(C)c(C)c3)n2)CC1`: the “hERG current change (%, negative = inhibition) at 10uM” value was -6.91%.

As for `COc1nc2c(C)cccc2cc1-c1noc(-c2ccco2)n1`, the “hERG current change (%, negative = inhibition) at 10uM” value is on record as -8.01%.

With `O=C(c1ccc(Cl)cc1)N1CCN(c2cccc3[nH]ccc23)CC1`, the “hERG current change (%, negative = inhibition) at 10uM” value is recorded as 3.68%.

In the case of `O=C1C=C(c2ccccc2)C[C@H](c2cccs2)[C@H]1n1cnc([N+](=O)[O-])c1`, the “hERG current change (%, negative = inhibition) at 10uM” value is on record as -18.8%.

Regarding `COc1ccc(OC)c(CN2CCN(C(=O)c3cccc4ccccc34)CC2)c1.O=C(O)C(=O)O`, the “hERG current change (%, negative = inhibition) at 10uM” value is -2.37%.

Consider `COc1ccc(CN2C(=O)c3ccccc3C2=O)cc1C(=O)Nc1ccccc1N1CCOCC1`, for which the “hERG current change (%, negative = inhibition) at 10uM” value is listed as -10.7%.

Consider `COc1cccc(N2CCN(C(c3ccccn3)c3nnnn3C(C)(C)C)CC2)c1` (stereo not shown), for which the “hERG current change (%, negative = inhibition) at 10uM” value was determined as 1.38%.

In the case of `CCOc1ccc(CNC(=O)c2ccc(Sc3ccc(Cl)cc3)c(NC(C)=O)c2)cc1`, the “hERG current change (%, negative = inhibition) at 10uM” value was -8.57%.

`Cc1ccc(C2=CC(c3ccccc3)n3ncnc3N2)cc1` (stereo not shown): the “hERG current change (%, negative = inhibition) at 10uM” value is recorded as -15.8%.

Consider `Cc1ccc(S(=O)(=O)N/N=C/c2cn(C)nc2C)cc1`, for which the “hERG current change (%, negative = inhibition) at 10uM” value was found to be -2.68%.

Consider `CCC(=O)c1ccc(N2CCN(C(=O)c3cccc(F)c3)CC2)c(F)c1`, for which the “hERG current change (%, negative = inhibition) at 10uM” value is -41.6%.

Consider `O=C(NCc1ccco1)C1CCC(N2C(=O)c3ccccc3C2=O)CC1` (stereo not shown), for which the “hERG current change (%, negative = inhibition) at 10uM” value is 1.59%.

For the compound `CCCCCCNC(=O)CCNS(=O)(=O)c1ccc(C)cc1`, the “hERG current change (%, negative = inhibition) at 10uM” value turned out to be -12.8%.

For the compound `O=S(=O)(Nc1cccnc1Cl)c1ccc2c(c1)OCCO2`, the “hERG current change (%, negative = inhibition) at 10uM” value is 15.4%.

Consider `CCN(CC)S(=O)(=O)c1cccc(-c2nnc(SCC(=O)NC)n2CCc2ccccc2)c1`, for which the “hERG current change (%, negative = inhibition) at 10uM” value is on record as -27.3%.

For `CCCCCOC(=O)Cn1c(=O)oc2ccc(C)cc21`, the “hERG current change (%, negative = inhibition) at 10uM” value is -10.6%.

Regarding `COc1ccc(-c2cc(CCCC(=O)NCCc3ccc(OC)cc3OC)no2)cc1`, the “hERG current change (%, negative = inhibition) at 10uM” value was 5.37%.

With `CCOC(=O)C1CSC(CC(=O)Nc2ccc(Cl)cc2)C(=O)N1` (stereo not shown), the “hERG current change (%, negative = inhibition) at 10uM” value is -14.9%.

In the case of `O=c1c2ccccc2nc2c3ccccc3c(NCc3ccco3)nn12`, the “hERG current change (%, negative = inhibition) at 10uM” value is recorded as -17.8%.

As to `CCc1ccc(NC(=O)CSc2nc(=O)n(CCCN3CCOCC3)c3c2CCCC3)cc1`, the “hERG current change (%, negative = inhibition) at 10uM” value is -54.7%.

In the case of `Cc1cc(C)n(C(=O)CCC2COc3ccccc3O2)n1` (stereo not shown), the “hERG current change (%, negative = inhibition) at 10uM” value was -76.6%.

Turning to `O=C(CCNS(=O)(=O)c1ccccc1C(F)(F)F)NCCCSc1ccccc1`, the “hERG current change (%, negative = inhibition) at 10uM” value is reported as -18.1%.
